# Publication PMC4552634, “A New Set of Chemical Starting Points with Plasmodium falciparum Transmission-Blocking Potential for Antimalarial Drug Discovery” (PLoS ONE, 2015)
# In all, about 13,000 compounds went through this assay and about 3,200 (25%) showed an effect of 50% or more. This is one part of the list.
# Test system: P. falciparum stage V gametocytes
# Set-up: BacTiter-Glo ATP luminescence viability of purified stage V gametocytes in 384-well plates, per cent inhibition versus DMSO
# Settings: 48 h, 5 µM; inhibitor
row,SMILES,% Inhibition
1,O=c1cc(NC[C@@H]2CCC[C@@H]2NCc2ccc(Cl)c(Cl)c2)[nH]c2ccccc12 [TCMDC-139627],-25.41%
2,COc1cc(OC)c2c(C)cc(NCCCN3CCOCC3)nc2c1 [TCMDC-125775],-9.297%
3,CN(C)c1nc(NCc2ccccc2)nc(N/N=C/c2cc([N+](=O)[O-])ccc2O)n1 [TCMDC-124126],65.13%
4,Cc1cccc2[nH]c(-c3cccc(-c4ccc(NC(=O)Nc5cccc(C#N)c5)cc4)c3)nc12 [TCMDC-133192],2.358%
5,CCCOc1cc(OCCC)cc(-c2cc(=O)c3ccccc3[nH]2)c1 [TCMDC-138943],63.29%
6,Cc1cc2c(cc1C(F)(F)F)N(C(=O)Nc1cccc(C(=O)NC3CCN(Cc4ccccc4)CC3)c1)CC2 [TCMDC-139972],-14.42%
7,Cc1cc(C(=O)Nc2ccc3c(c2)CCN3C2CCN(Cc3cccc4cc[nH]c34)C2)no1 (stereo not drawn) [TCMDC-135085],42.96%
8,COC(=O)C(C)(C)c1ccc(CC(C)NCC(O)c2cccc(C(F)(F)F)c2)cc1 (stereo not drawn) [TCMDC-131482],7.113%
9,CC[C@H]1CN2CC[C@H]1C[C@H]2[C@H](O)c1cc(-c2ccc(F)cc2C)nc2ccc(OC)cc12 [TCMDC-141197],26.99%
10,CCN1CCC(N(Cc2ccc(-c3ccc(C(F)(F)F)cc3)cc2)C(=O)Cn2c(SCc3ccc(F)cc3)nc(=O)c3c2CCC3)CC1 [TCMDC-140976],69.1%
11,Cn1nc(-c2ccc(CN[C@@H]3CCc4ccc(O)cc43)cc2)c2cnc(NC3CCCC3)nc21 [TCMDC-135029],-22.32%
12,Cc1noc(C)c1-c1ccc2c(Nc3nccc4ccccc34)c(C(N)=O)cnc2c1 [TCMDC-136456],97%
13,O=C(NCc1ccc(F)cc1)c1ccc(N2CCN(c3ccncc3)CC2)cn1 [TCMDC-135157],0.3973%
14,COc1ccc2nccc([C@@H](O)CN3CCC(NCc4ccc5c(c4)NC(=O)C(C)(C)O5)CC3)c2c1 [TCMDC-141097],21.74%
15,C=CCNc1cc(-c2ccccn2)nc(-c2ccccn2)n1 [TCMDC-123787],23.88%
16,CN(C)C(CNC(=O)c1cc(-c2ccncc2)c(-c2ccc(Cl)c(O)c2)o1)c1ccccc1 (centres unmarked) [TCMDC-135438],-15.77%
17,Cc1ccccc1CNc1ccc2nc(N)nc(N)c2c1 [TCMDC-135439],74.86%
18,O=C(NCC1CCN(Cc2ccc(F)cc2)C1)c1cc(-c2cccc(C(F)(F)F)c2)cs1 (centres unmarked) [TCMDC-134481],39.58%
19,CC(C)(CNCc1cc(Cl)cc(Cl)c1)c1nc(-c2ccc(Cl)c(O)c2)c(-c2ccnc(N)n2)[nH]1 [TCMDC-141164],-8.339%

row,SMILES,% Inhibition
1,COC(=O)c1cccc(C#CCCOCCCCCCNC[C@H](O)c2cc(Cl)c(N)c(Cl)c2)c1 [TCMDC-138515],25.12%
2,CN(C)CCNC(=O)c1cccc(-c2cnc3ccc(NCc4ccc(Cl)c(Cl)c4)nn23)c1 [TCMDC-136677],49.91%
3,CNS(=O)(=O)CCNCc1ccc(-c2ccc3ncnc(Nc4ccc(OCc5ccccc5)cc4)c3c2)o1 [TCMDC-138102],-59.33%
4,O=C(Nc1ccc(Cn2ncc(N3CCCNCC3)c(Cl)c2=O)cc1)Nc1cc(C(F)(F)F)cc(C(F)(F)F)c1 [TCMDC-133327],-39.39%
5,CCCNc1ccc2nccc(CCN3CCC(NCc4ccc5c(c4)NC(=O)CS5)CC3)c2n1 [TCMDC-141619],-14.28%
6,Cc1ccccc1OCC(=O)Nc1ccc(-c2nc3cc4ccccc4cc3[nH]2)cc1 [TCMDC-125670],10.69%
7,CNC(=O)c1cc(F)c(F)cc1Nc1nc(Nc2cccc(CS(C)(=O)=O)c2)ncc1Cl [TCMDC-134060],-6.741%
8,C[C@H](Cc1ccc(CCc2ccc(C[C@@H](C)NC[C@H](O)c3cccc(Cl)c3)cc2)cc1)NC[C@H](O)c1cccc(Cl)c1 [TCMDC-131551],114.3%
9,Cn1cnc2c(Nc3ccncc3)nc(-c3ccc4ccccc4c3)nc21 [TCMDC-141131],-3.392%
10,Cc1cc(N[C@@H](Cc2ccccc2)C(=O)NCc2cccs2)nc(Nc2ccccc2)n1 [TCMDC-134734],-21.51%
11,COc1cc(Cc2c(C)nc3nc(N)nc(N)c3c2C)c(Br)c(OC)c1OC [TCMDC-137644],1.652%
12,O=C(Nc1ccc2c(c1)CCC2)c1ccc(CN2CCCN(Cc3cccc(O)c3)CC2)cc1 [TCMDC-136388],-14.41%
13,NC(N)=Nc1nc(-c2cccc(NC(=O)CCCCCCCON3C(N)=NC(N)=NC34CCCCC4)c2)cs1 [TCMDC-140420],-29.14%
14,Cc1[nH]c(C)c(-c2ccc(Oc3ccc(Cl)cc3)cc2)c(=O)c1Cl [TCMDC-137418],32.25%
15,O=C(Nc1nc(-c2ccccn2)cs1)c1ccccc1COc1ccccc1 [TCMDC-125336],64.14%
16,O=C(NCCCCN1CCC2c3cccc(O)c3CCC21)c1ccc(-c2ccccc2)cc1 (centres unmarked) [TCMDC-139086],3.232%
17,COc1ccc2nc(C)cc(NN=Cc3cc(C)ccc3O)c2c1 [TCMDC-124232],86.79%
18,COc1ccccc1CNC(=O)c1nn(-c2ccc(Cl)cc2)c(=O)c2ccccc12 [TCMDC-125601],-3.161%
19,O=C(CNC(=O)c1ccc(O)cc1)Nc1ccc(-c2cccc(-c3nc4ccc(C(F)(F)F)cc4[nH]3)c2)cc1 [TCMDC-136817],-15.92%
